{"source": "paper PMC8384837", "about": "“Expanding the binding specificity for RNA recognition by a PUF domain”"}
{"target": "PUM1 PUF domain R4-GNS (Homo sapiens, UniProt Q14671 828-1176, N971G;H972N;Q975S)", "test": "yeast three-hybrid, YBZ-1, SC-Leu-His + 0.5 mM 3-AT, 4 days", "details": "tags: N-Gal4 AD-HA kept; label: inside an RPR1-promoter hybrid RNA with tandem MS2 sites; ssRNA", "outline": "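Sequencing with Illumina followed PCR amplification of the repeat regions from transformants grown four days on SC-Leu (input) or SC-Leu-His + 0.5 mM 3-AT (selection). The transformants were strain YBZ-1 with a LexA–MS2 coat fusion and a HIS3 reporter, carrying Pumilio-1 PUF domain libraries and matching RNA elements. The interaction score is the log change in variant frequency from input to selection, computed in log2 with a pseudocount of 1 for absent variants.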"}
{"sequence": "GGCUAGAACUAGUGGAUCCCCCGGCGCCCGGCGGCUCGAGCCCGGGUAAGUGUAAAUAGUCUGCAUGCCGCCGGGCGCCAUGCCUGCAGGUCGACUCUAGAAAACAUG", "binding signal": "2.34 log2 enrichment (interaction score)"}
{"sequence": "GGCUAGAACUAGUGGAUCCCCCGGCGCCCGGCGGCUCGAGCCCGGGUAAGUGUAUAUAGUCUGCAUGCCGCCGGGCGCCAUGCCUGCAGGUCGACUCUAGAAAACAUG", "binding signal": "4.46 log2 enrichment (interaction score)"}
{"sequence": "GGCUAGAACUAGUGGAUCCCCCGGCGCCCGGCGGCUCGAGCCCGGGUAAGUGUACAUAGUCUGCAUGCCGCCGGGCGCCAUGCCUGCAGGUCGACUCUAGAAAACAUG", "binding signal": "2.01 log2 enrichment (interaction score)"}
